CYP2C19 inhib = inhibitors of human CYP2C19; CYP2C19 Supersomes, luciferin-H EGE luminescence, 30 min; inhibition, % at 5 µM; 96,000 tested, 21% active;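 active means CYP2C19 inhibition above a set limit at 5 µM in the primary screen, cut at about 50% in these data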
Target sequence (P33261 whole entry, looked up): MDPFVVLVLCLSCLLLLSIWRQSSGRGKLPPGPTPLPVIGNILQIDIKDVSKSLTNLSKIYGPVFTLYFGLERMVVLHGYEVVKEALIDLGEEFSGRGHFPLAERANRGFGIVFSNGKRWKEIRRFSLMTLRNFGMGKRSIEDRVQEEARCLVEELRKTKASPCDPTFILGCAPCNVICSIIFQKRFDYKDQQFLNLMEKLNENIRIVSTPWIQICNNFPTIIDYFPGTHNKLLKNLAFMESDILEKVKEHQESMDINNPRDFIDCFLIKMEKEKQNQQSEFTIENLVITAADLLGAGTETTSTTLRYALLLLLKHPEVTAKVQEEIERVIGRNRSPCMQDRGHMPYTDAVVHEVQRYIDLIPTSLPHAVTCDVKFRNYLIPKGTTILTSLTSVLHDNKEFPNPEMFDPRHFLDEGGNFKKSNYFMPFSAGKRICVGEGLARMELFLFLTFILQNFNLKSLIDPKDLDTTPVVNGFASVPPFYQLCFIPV
CYP2C9 activ = activators of human CYP2C9 | recombinant CYP2C9, luciferin-H conversion, luminescence; stronger effect = higher value; factor 1 = untreated enzyme, 0 = blocked | P11712 | 96,000 tested, 1.4% active | activation factor at 5 µM;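 active means activation factor of 2 or more for CYP2C9 at a 5 µM dose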
CYP2C19 act = cytochrome P450 2C19 (human) activation; P33261; recombinant CYP2C19, luciferin-H EGE luminescence; stronger effect = higher value; 0 = fully inhibited enzyme, 1 = untreated enzyme; activation factor at 5 µM; 96,000 tested, under 10 active;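 active means activation factor of at least 2 at 5 µM in the primary screen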
Cav32 inh = inhibitors of human Cav3.2 T-type calcium channel; O95180; Cav3.2-expressing cells, Fluo-4 calcium fluorescence FDSS; stronger effect = lower value; B-score at 10 µM; 100,000 tested, 4% active;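 active means single-dose well whose peak fluorescence ratio is a statistical outlier from its plate by either plate-standardised score or position-corrected B-score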
CYP2C9 inhib = blocks human cytochrome P450 2C9 | P11712 | inhibition, % at 5 µM | 96,000 tested, 20% active | CYP2C9 Supersomes, luciferin-H conversion, luminescence;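 active means blocking of liver enzyme CYP2C9 beyond about 50% at 5 µM, limit read from the data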
Numbers stand for hits; – = inactive; · = not tested or not shown. Only some compounds are listed: those with a hit (about 27% of all), similar ones and a draw of the others.

SMILES	CYP2C19 inhib	CYP2C9 activ	CYP2C19 act	Cav32 inh	CYP2C9 inhib
CCc1nn(C(C)C(=O)NCCN2CCN(c3cccc(C)c3C)CC2)c(=O)c2cc3occc3n12 (centres undefined)	–	–	–	–	–
CN1CCc2c(C#N)c(N3CCCCC3)nc(NCc3ccccc3)c2C1	–	–	–	–	74.1
COc1cc(C(=O)NCC(=O)n2nc(C)cc2C)cc(OC)c1OC	–	–	–	–	–
CCOC(=O)[C@@H]1[C@H]2COc3cc(OC)ccc3[C@@H]2N2C(=O)N(c3ccc(Cl)cc3)C(=O)[C@]12C	·	·	·	–	·
Cn1c(=O)cc(SCC(=O)Nc2cccnc2)c2ccccc21	–	2	–	–	–
Cc1cc2cc(CN(Cc3ccco3)S(=O)(=O)c3c(C)ccc4nsnc34)c(=O)[nH]c2cc1C	–	–	–	–	–
O=C(NC1CCCCC1)c1cccc(COCC(F)(F)F)c1	·	·	·	–	·
CC(C)Oc1ccc(C(=O)NC2CCCCC2)cc1	–	–	–	·	–
CC(C)NC(=O)C1CCCN(S(=O)(=O)c2ccc(-n3cnnn3)cc2)C1 (centres undefined)	–	–	–	–	51
O=C(Nc1ccccc1)N(O)c1ccc(Cl)cc1	80.1	–	–	–	61.0
CC(C)Oc1cc(NC(=O)CSCC(=O)Nc2cccc(C(F)(F)F)c2)c(Cl)cc1Cl	–	–	–	–	–
CCCCn1nnnc1NCc1cccnc1	70	–	–	–	–
CCN(CC)S(=O)(=O)c1ccc(OC)c(NC(=O)c2cc([N+](=O)[O-])ccc2Cl)c1	–	–	–	–	–
Cc1onc(-c2c(F)cccc2Cl)c1C(=O)N1CCc2ccccc2C1	95.6	–	–	–	68.0
Cc1coc2c(C)c3oc(=O)c4c(c3cc12)CCCC4	–	–	–	–	–
COc1cccc(/C=C2/SC(=S)N(CC(=O)Nc3nnc(C)s3)C2=O)c1	·	·	·	–	·
COc1cc2cc(CN(CCO)S(=O)(=O)c3ccccc3Cl)c(=O)[nH]c2cc1OC	–	–	–	–	55
N#Cc1nc(COc2ccc(Br)cc2)oc1N1CCN(Cc2ccccc2)CC1	–	–	–	-7.83	55.6
Cc1ccccc1C(=O)N1CCN(c2ccc(NC(=O)c3ccco3)cc2Cl)CC1	–	–	–	–	–
COc1ccc(NC(=O)C23CC4CC(C2)CC(n2cnc(Br)n2)(C4)C3)c(OC)c1	–	–	–	3.4	–
O=S(=O)(NC1CCCCCCC1)c1cccs1	53.7	–	–	–	–
CCn1nnc(-c2ccccc2NS(=O)(=O)c2ccc(S(=O)(=O)N3CCCCCC3)cc2)n1	–	–	–	–	–
O=C(Nc1nc2ccccc2[nH]1)C12CC3CC(CC(C3)C1)C2	–	–	–	–	–
CC(=O)Nc1ccc(S(=O)(=O)N2CCN(C(C)CCc3ccccc3)CC2)cc1 (centres undefined)	–	–	–	–	56
C=C1CCN([C@H](C(=O)NCc2ccco2)C(C)C)S(=O)(=O)c2ccccc21	·	·	·	–	·
SMILES	CYP2C19 inhib	CYP2C9 activ	CYP2C19 act	Cav32 inh	CYP2C9 inhib
Cc1cccc(NCc2nc3ccccc3n2Cc2ccccc2)c1	95.8	–	–	·	96.0
O=C1CCCc2[nH]nc(-c3cccnc3)c21	–	–	–	–	–
CCCCSc1nnc(-c2cc(Br)ccc2N)c(=O)[nH]1	–	–	–	–	–
CCCc1nc(SCC(=O)N2CCC(Cc3ccccc3)CC2)c2c(=O)n(C)c(=O)n(C)c2n1	66	–	–	–	95
Cc1c2cccn2cc[n+]1C	–	–	–	–	–
Cc1sc2nc(SCC(=O)NCc3ccco3)n(-c3ccccc3)c(=O)c2c1C	–	–	–	–	–
COc1ccc(CCN(CC(=O)NC2CCCC2)C(=O)CCC(=O)Nc2cc(C)on2)cc1OC	–	–	–	–	–
COc1ccc(C(=O)Nc2ccccc2-c2nnn(CC(=O)Nc3ccc4c(c3)OCCO4)n2)cc1	–	–	–	–	–
C=CCOn1c(C)c(C(C)=O)c2c3nonc3ccc21	·	·	·	–	·
Cc1ccc(C)c(Cn2c(CO)nc3ccccc32)c1	–	–	–	-6.44	–
Cc1ccc2c(c1)nnn2C1CCN(S(=O)(=O)c2ccc(C(=O)N(C)C)cc2)CC1	·	·	·	–	·
CCOc1ccccc1NC(=O)c1ccc(Cl)c(NC(=O)CC(c2ccccc2)c2ccccc2)c1	51	–	–	–	80
Cc1ccc(SC(C)C(=O)Nc2ccc(S(=O)(=O)N3CCOCC3)cc2)cc1 (centres undefined)	–	–	–	–	60.5
O=C(NCN1C(=O)C2C3C=CC(C3)C2C1=O)OC1CCCCC1 (centres undefined)	–	–	–	–	–
CC(=O)Nc1ccc(S(=O)(=O)N2CCN(c3ccccn3)CC2)cc1	–	–	–	–	–
CC1CCc2sc3c(c2C1)c1ncnn1c(=O)n3CC(=O)c1ccc(Br)cc1 (centres undefined)	·	·	·	–	·
COc1ccc(CCNC(=O)CCNS(=O)(=O)c2cccc3nonc23)cc1OC	72	–	–	–	–
Cc1ccc(S(=O)(=O)NC(=O)c2ccc(Br)o2)c(C)c1	·	·	·	–	·
Cc1ccc2c(c1)nnn2C1CCN(S(=O)(=O)c2cccc(S(=O)(=O)N(C)C)c2)CC1	86.1	–	–	–	–
CC(C)Cn1cnc2c(c(-c3ccccc3)c(-c3ccccc3)n2Cc2ccco2)c1=N	–	–	–	-8.3	–
CC(=O)N1CCc2cc(S(=O)(=O)NC(CC(C)C)C(=O)N3CCc4ccccc4C3)ccc21 (centres undefined)	–	–	–	–	–
Cn1cnnc1SCc1nc(N)nc(Nc2ccccc2)n1	–	–	–	–	–
C=CCNc1cccc(Br)c1	·	·	·	–	·
Nc1ccccc1CNc1nc(NCCO)nc2c1ncn2CCN1CCOCC1	·	·	·	–	·
O=C(Nc1ccc(N2CCN(C(=O)c3ccco3)CC2)cc1)C(c1ccccc1)c1ccccc1	86.0	–	–	–	61.1
SMILES	CYP2C19 inhib	CYP2C9 activ	CYP2C19 act	Cav32 inh	CYP2C9 inhib
O=C(CSc1nnc(NC(=O)c2ccco2)s1)NC1CCCCC1	–	–	–	–	–
O=C(C1CCCN1C(=O)c1cccs1)N1CCc2ccccc21 (centres undefined)	54	–	–	–	–
COC(=O)/C(=C(/F)Sc1cc(C)c(O)c(C)c1)C(F)(F)F	81.7	–	–	–	94.1
CCOC(=O)c1c(NC(=S)NC(=O)c2ccc(Cn3cc(Cl)cn3)o2)sc2c1CCCCC2	–	–	–	–	–
Cc1cc(/C=C(\C#N)C(=O)Nc2ccccc2)c(C)n1-c1ccc2c(c1)OCO2	–	–	–	–	–
CCOc1ccc(S(=O)(=O)N(C)c2ccc(OCC(=O)NCc3ccco3)cc2)cc1	86	–	–	–	100
COC(=O)c1c(S(=O)(=O)NCc2ccccc2)sc(C(=O)O)c1C	–	–	–	–	62
O=C(CSc1nc(-c2ccc(F)cc2)cs1)N1CCN(C(=O)c2ccco2)CC1	76	–	–	–	–
N#CCCn1nc(-c2ccccc2)cc1Nc1ccccc1NC(=O)c1cccs1	97.2	–	–	–	95.8
COc1ccc(-c2cn(/N=C/c3ccc(Cl)cc3Cl)c(N)n2)cc1	74.5	–	–	–	71.5
